# Assay outcomes as filed in PubChem BioAssay.
# Hits are enriched below; roughly 5.1% of the tested compounds scored in any of these assays.
# RAM network inh: inhibitors of the yeast RAM network, primary screen, dse1pr::URA3 reporter, 5-FOA selection; inhibition, % at 50 µM; 190,000 compounds, 1.8% hits; S. cerevisiae dse1pr::URA3 reporter, 5-FOA growth OD615, 2 d; analog-sensitive cbk1-as2 kinase mutant strain;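 active means inhibition above a set limit, 3 SD over mean compound inhibition, cut at about 8.4% in these data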;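 further: 0% = DMSO-only wells with no growth and 100% = 10 µM 1-NA-PP1 full growth; inhibition rescues growth on 5-FOA so higher OD means more RAM inhibition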
# S1P3 antag: S1P3 receptor antagonists, primary screen, cell-based. CHO S1P3 NFAT-BLA reporter, FRET fluorescence, antagonist mode. Sphingosine 1-phosphate receptor 3 (Homo sapiens), Q99500. inhibition, % at 4.98 µM. 170,000 compounds, 0.27% hits;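 active means inhibition above the plate cutoff, the mean inhibition of test wells on that plate plus 3 SD, cut at about 28% in these data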;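 further: cells challenged with S1P at its EC80 of 0.8 µM; blue over green emission ratio from cleaved BLA substrate after 4 h stimulation; 0% = S1P-stimulated wells and 100% = unstimulated DMSO-only wells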
# KCC2 mod: KCC2 cotransporter modulators, thallium flux, primary screen, cell-based, HEK293 KCC2, FluoZin-2 fluorescence, MLSMR; Solute carrier family 12 member 5 (Homo sapiens), Q9H2X9; B-score of Tl+ flux slope (higher = more flux/activation; lower = inhibition) at 10 µM; 190,000 compounds, 2.2% hits; KCC2 cells, thallium flux FluoZin-2 fluorescence; AID 1456, 2008;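 active means thallium flux slope and its plate-corrected score both differing from the plate sample mean at a set confidence after two filtering rounds, in either direction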;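 further: slope of fluorescence scaled to starting intensity during 10 to 20 s after thallium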
# ROMK mod: ROMK potassium channel modulators, primary screen, cell-based, thallium flux, MLSMR library; ATP-sensitive inward rectifier potassium channel 1 (Homo sapiens), P48048; Tet-inducible ROMK, thallium flux fluorescence; actives lie on both sides; B-score at 10 µM; 130,000 compounds, 2% hits; AID 1918, 2009;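 active means signal ratio slope over the read window, or its plate-corrected B-score, at least 3 SD from the plate mean, either direction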;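 further: B-score of the F/F0 ratio slope over 7 to 12 s after thallium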
# S1P4 antagonist: S1P4 receptor antagonists, primary screen, cell-based; S1P4-expressing cells, antagonist mode, reporter read-out; 220,000 compounds, 0.26% hits; inhibition, % at 4.98 µM; Sphingosine 1-phosphate receptor 4 (Homo sapiens), O95977; in the data active means inhibition above about 29%;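 further: 0% = wells stimulated with agonist and 100% = vehicle wells without agonist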
# Target sequence (O95977 whole entry, looked up): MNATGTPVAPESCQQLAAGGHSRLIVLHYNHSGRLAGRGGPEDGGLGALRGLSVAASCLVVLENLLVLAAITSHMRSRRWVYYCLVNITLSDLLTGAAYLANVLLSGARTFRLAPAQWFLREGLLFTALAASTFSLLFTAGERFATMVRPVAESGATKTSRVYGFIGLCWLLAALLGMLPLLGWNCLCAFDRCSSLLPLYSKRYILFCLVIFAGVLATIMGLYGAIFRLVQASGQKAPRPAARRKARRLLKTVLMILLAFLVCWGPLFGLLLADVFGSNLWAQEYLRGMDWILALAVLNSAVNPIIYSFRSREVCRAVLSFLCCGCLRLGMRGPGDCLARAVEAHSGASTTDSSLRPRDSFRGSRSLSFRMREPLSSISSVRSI
# S1P4 ag: S1P4 receptor agonists, primary screen, cell-based; Sphingosine 1-phosphate receptor 4 (Homo sapiens), O95977; S1P4-expressing cell line, agonist reporter assay; activation, % at 4.98 µM; 220,000 compounds, 0.35% hits; AID 1509, 2009; in the data active means activation above about 11%;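 further: 0% = DMSO vehicle and 100% = reference agonist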
# S1P4 agonist cf: S1P4 receptor agonists, retest, confirmation, cell-based, high throughput; S1P4 agonist cell-based reporter assay; shares compounds with S1P4 ag; activation, % at 4.98 µM; 740 compounds, 7% hits; in the data active means activation above about 12%;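 further: 0% = vehicle and 100% = full reference agonist response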
# S1P1 ag: S1P1 receptor agonists, human, counter-screen for S1P4 agonist project, cell-based; shares compounds with S1P4 ag; S1P1 agonist cell-based assay, activation; activation, % at 4.98 µM; 740 compounds, 4% hits; AID 1563, 2009; in the data active means activation above about 21%;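 further: 0% = vehicle wells and 100% = reference agonist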
# The depositor's hits bear a star; / = no result given.
SMILES,RAM network inh,S1P3 antag,KCC2 mod,ROMK mod,S1P4 antagonist,S1P4 ag,S1P4 agonist cf,S1P1 ag
O=C(Oc1ccccc1)c1cccnc1Oc1ccccc1,/,5,/,/,10,0,/,/
COc1ccc(NC(=S)N2CCN(c3ccccn3)CC2)cc1OC,0,4,1,/,-23,28*,-2,-7
CCCCC(CC(O)COCC(C)C)C(=O)NN (stereo not given),1,4,-0.016,-0.22,-19,42*,-2,4
CCOC(=O)c1c(-c2ccc(C)cc2)csc1NC(=O)CCSc1nnc2ccccn12,4,-1,-0.2,-0.26,-6,1,/,/
O=C(CNC(=O)c1ccc(F)cc1)N/N=C/c1cn[nH]c1-c1ccccc1,3,11,-0.36,/,-19,16*,-2,-3
COc1ccc(S(=O)(=O)n2nc(C)cc2C)c(C)c1C,-1,/,/,-1.4,0,48*,-2,-4
COc1cc(Br)cc(C=Nc2cccc(C(F)(F)F)c2)c1O,-1,-6,-1.4,1.8,-15,13*,0,2
CCCN1C(=O)c2cccc3c(N4CCCCC4)ccc(c23)C1=O,4,-15,1.2,0.082,-17,1,/,/
CCOC(=O)C1(CCc2ccccc2)CCN(C(=O)Cc2nonc2C)CC1,2,-2,-0.98,0.41,-11,-1,/,/
CN1C[C@@H]2C[C@@H](C3=Cc4cc(Cl)ccc4OC3)N3CCC[C@@]23C1=O,0,-8,-0.33,-0.39,-15,1,/,/
COc1ccccc1NC(=O)c1c(N=Cc2cccc([N+](=O)[O-])c2)cnn1C,/,-7,-0.035,/,0,0,/,/
CC(C)CNS(=O)(=O)c1ccc(S(=O)(=O)N2CCC3(CC2)OCCO3)cc1,1,8,0.84,0.28,-8,16*,-1,-5
CCCCn1c(SCC(=O)Nc2cccc(OC)c2)nc2ccc(N3CCOCC3)cc2c1=O,1,/,3,/,-13,14*,-2,-1
COc1ccc(OC)c(NC(=O)c2ccccc2N(Cc2ccccc2)S(C)(=O)=O)c1,0,4,-0.026,0.14,-1,58*,-2,-6
COc1ccc(O)c(C2=Nc3ccccc3N=C(c3ccco3)C2)c1,4,/,/,/,-12,69*,-3,3
Cc1ccc(C(=O)/C=C/c2ccc3c(c2)OCCO3)c(O)c1,/,-4,1.1,-0.018,22,0,/,/
CCN(CC)C(=O)Cn1cc(SCC(=O)NCc2ccco2)c2ccccc21,1,-10,0.11,0.87,-20,2,/,/
COc1ccc(C(C#N)N2CCC(c3ccccc3)=N2)cc1OC (stereo not given),3,-4,-1.7,0.29,-15,2,/,/
CC(C)(C)c1ccc(N/N=C(\C#N)S(=O)(=O)C(C)(C)C)cc1,3,-3,-1.6,-1.6,-34,29*,-2,-3
Cc1cnc(NC(=O)CSc2nnc(Cc3ccccc3)n2C)s1,1,10,0.017,/,-22,-2,/,/
CC(C)N=C1NN=C(c2ccc(F)cc2)CS1,5,1,0.89,0.36,1,0,/,/
O=S(=O)(c1ccc(Cl)cc1)N1CCN(c2nc(-c3cccs3)nc3ccccc23)CC1,3,-15,0.55,0.1,-5,15*,-2,6
CCOC(=O)C1CCN(S(=O)(=O)c2ccc(OC)c(Cl)c2)CC1,3,-9,0,0.2,-23,0,/,/
CCN(CC)C(=O)Cn1cc(C(=O)C(=O)NCc2ccco2)c2ccccc21,0,-17,-0.41,0.11,1,13*,-1,4
O=[n+]1c2c(n([O-])c3cc(F)ccc31)CCCC2,-1,4,0.25,/,-8,21*,-2,-7
SMILES,RAM network inh,S1P3 antag,KCC2 mod,ROMK mod,S1P4 antagonist,S1P4 ag,S1P4 agonist cf,S1P1 ag
CCOC(=O)Nc1ccc2c(c1)nc(CN1CCCCC1)n2C,2,13,0.099,0.54,-7,2,/,/
CCOc1cc(S(=O)(=O)NCCc2ccc(OC)c(OC)c2)c(OCC)cc1-n1cnnn1,4,/,/,0.26,-12,73*,-2,0
CN1CN(C)C(c2ccncc2)=C1c1ccncc1,/,-4,-0.21,/,-13,1,/,/
CCCSc1nnc(NC(=O)Nc2ccc(C)cc2)s1,/,-14,0.96,/,-4,1,/,/
O=C(NCC1CCCO1)/C(=C/c1ccccc1)NC(=O)c1ccccc1 (stereo not given),0,14,0.89,0.17,-25,28*,-3,-6
CCOc1cc(/C=C/C(=O)c2ccc(C)cc2)ccc1OCC(=O)N(C)C,1,-17,0.3,0.52,15,1,/,/
Clc1ccc(/C=C\c2nccc3c2[nH]c2ccccc23)cc1,2,-76,1.8,0.12,-21,23*,25*,84*
CCN(Cc1ccncc1)C(=O)C1CCN(S(=O)(=O)c2cccs2)CC1,2,/,-0.58,0.05,-21,2,/,/
CC(=O)c1ccc(NC(=S)NC(C)c2ccc(Cl)cc2Cl)cc1 (stereo not given),4,7,0.6,0.016,-14,3,/,/
Cc1cc(C)n(-c2ccc(C(=O)Nc3sccc3C(N)=O)cc2)n1,2,18,-2.2,/,-25,12*,21*,-7
COc1cc(C2NC(=S)NC(C)=C2C(=O)Nc2cc(C)cc(C)c2)ccc1O (stereo not given),/,-6,-0.53,/,-11,33*,-1,-1
Fc1ccc(CSc2ccc3nnc(-c4cccnc4)n3n2)cc1,1,-14,-1,0.21,0,0,/,/
NS(=O)(=O)c1ccc(CCNC(=O)CCCC2=NS(=O)(=O)c3ccccc3N2)cc1,4,-34,0.81,/,-5,17*,-1,-2
O=C(N/C(=C/c1ccc(Br)cc1)C(=O)N1CCCC1)c1cccs1,0,-9,-0.69,0.0023,-2,13*,-2,-1
CCOc1ccsc1C(=O)OC,/,2,0.00062,/,8,1,/,/
Cn1c(=O)c2c(nc(N3CCN(c4ccc([N+](=O)[O-])cc4)CC3)n2C)n(C)c1=O,/,7,0.22,/,-6,-1,/,/
N/C(CCS(=O)(=O)c1ccc(Cl)cc1)=N\OC(=O)c1ccc(Cl)cc1,/,-2,0.33,0.92,16,103*,-1,-4
